The list is not random: actives were taken first. Their share in the collection is about 3.4%.
GPR151 ag: activates the human receptor GPR151; Q8TDV0; PathHunter beta-arrestin GPR151 cells, luminescence; hit rate 1% among 650,000; activation, % at 11.2 µM; AID 1508602; in the data active = activation above about 4.9%;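 note: 0% = median of compound wells and 100% = cells with positive control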
Target sequence (Q8TDV0 whole entry, looked up): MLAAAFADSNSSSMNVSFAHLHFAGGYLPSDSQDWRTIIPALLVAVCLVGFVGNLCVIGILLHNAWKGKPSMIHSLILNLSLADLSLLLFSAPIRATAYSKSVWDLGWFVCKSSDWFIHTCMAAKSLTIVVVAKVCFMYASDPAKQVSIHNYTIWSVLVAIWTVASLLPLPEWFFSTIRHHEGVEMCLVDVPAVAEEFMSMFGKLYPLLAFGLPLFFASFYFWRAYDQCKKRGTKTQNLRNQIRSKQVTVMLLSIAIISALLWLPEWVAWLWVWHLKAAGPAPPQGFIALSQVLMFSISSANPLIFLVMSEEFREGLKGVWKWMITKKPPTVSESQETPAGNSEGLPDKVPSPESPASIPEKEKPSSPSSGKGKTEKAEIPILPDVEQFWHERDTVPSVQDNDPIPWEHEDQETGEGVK
FBW7 activator: activators of human E3 ligase FBW7 | hit rate 0.13% among 650,000 | normalized activity (activation), % at 26.1 µM | AID 1259310 | Q969H0 | AlphaScreen FBW7–phospho-cyclin E peptide binding, activator screen; in the data active = normalized activity above about 1.9%;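 note: purified mutant Fbw7 with reduced substrate affinity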
MITF inh: human MITF inhibition, primary screen | O75030 | AlphaScreen MITF homodimerization, bead proximity signal | inhibition, % at 2.6 µM | hit rate 0.91% among 650,000 | AID 1259374; in the data active = inhibition above about 50%;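 note: 0% = vehicle wells with protein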
TEAD-YAP inh: TEAD-YAP interaction inhibition | inhibition, % at 9.12 µM | hit rate 1.4% among 640,000 | HEK-TIYL cells, TEAD-Gal4/YAP UAS-luciferase luminescence; in the data active = inhibition above about 32%;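 note: 0% = median of test compound wells and 100% = reference inhibitor wells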
* marks the source's active call; other numbers are inactive results.

O=C(Nc1ccc(O)cc1)c1ccccc1Br was read as GPR151 ag 0, FBW7 activator 0, MITF inh -1 and TEAD-YAP inh 76*.
Screening CC(Oc1ccc2c3c(c(=O)oc2c1)CCCC3)C(=O)O (configuration not stated) returned GPR151 ag 0, FBW7 activator 0, MITF inh -1 and TEAD-YAP inh 7.
Cn1cc(-c2ccc3cnc(Nc4ccc(-n5cnc(-c6ccc(=O)[nH]c6)n5)cc4)nc3c2)cn1 was read as GPR151 ag -2, FBW7 activator 1, MITF inh 20 and TEAD-YAP inh 40*.
Screening O=C(/C=C/c1ccccc1Cl)OCCCN1C(=O)c2ccccc2C1=O returned GPR151 ag 1, FBW7 activator 0, MITF inh -8 and TEAD-YAP inh -1.
Screening COc1cc(C(C)=O)ccc1OCC(O)CN1CCC(C(N)=O)CC1 (configuration not stated) returned GPR151 ag -1, FBW7 activator 0, MITF inh -1 and TEAD-YAP inh -1.
For c1cncc(Nc2nc(NCc3nc4ccccc4[nH]3)c3[nH]cnc3n2)c1 the results were GPR151 ag -2, FBW7 activator 3.0*, MITF inh -8 and TEAD-YAP inh 0.
For COc1ccc2c(c1)-c1c(ssc1=S)C(C)(C)N2C(=O)C(C)N1C(=O)c2ccccc2C1=O (configuration not stated) the results were GPR151 ag 1, FBW7 activator 0, MITF inh 7 and TEAD-YAP inh 0.
Screening CCOc1cc(/C=C2/NC(=O)NC2=O)c(Br)cc1O returned GPR151 ag 0, FBW7 activator 0, MITF inh -28 and TEAD-YAP inh 44*.
Screening CCCNc1nc(N2CCCC2CO)nc2c1ncn2-c1ccccc1 (configuration not stated) returned GPR151 ag 2, FBW7 activator 0, MITF inh 8 and TEAD-YAP inh 37*.
For CC(C)N(CCNc1nc(Nc2cccc(N(C)C)c2)nc2c1ncn2CCN1CCCC1=O)C(C)C the results were GPR151 ag 0, FBW7 activator 0, MITF inh 1 and TEAD-YAP inh 10.
`CCn1c(SCC(=O)Nc2cccc([N+](=O)[O-])c2)nnc1-c1ccccc1O` gave GPR151 ag 0, FBW7 activator 0, MITF inh -3 and TEAD-YAP inh 32*.
For COc1cccc(OC)c1C(=O)n1nc(C)cc1C the results were GPR151 ag 0, FBW7 activator 0, MITF inh 16 and TEAD-YAP inh 9.
`COc1ccc(NS(=O)(=O)c2cc(C)ccc2OC)cc1OC` gave GPR151 ag -2, FBW7 activator 1, MITF inh 3 and TEAD-YAP inh 0.
`C=CCOc1ccccc1CN1CCc2nnc(CNC(=O)C3CCCN(C)C3)n2CC1` (configuration not stated) gave GPR151 ag -1, FBW7 activator 0, MITF inh 10 and TEAD-YAP inh 1.
For O=C(CCc1ccccc1Cl)NCC1CCC2(CCN(Cc3ccccn3)CC2)O1 (configuration not stated) the results were GPR151 ag -1, FBW7 activator 0, MITF inh 13 and TEAD-YAP inh 1.
Screening O=C1c2ccc([N+](=O)[O-])cc2C(=O)N1CNc1ccccc1I returned GPR151 ag 2, FBW7 activator 0, MITF inh -3 and TEAD-YAP inh 6.
For CS(=O)(=O)N(CC(=O)Nc1ccc(Br)cc1F)c1ccc2c(c1)OCO2 the results were GPR151 ag 3, FBW7 activator 0, MITF inh 12 and TEAD-YAP inh -4.
`COC(=O)c1ccccc1NC(=O)CSc1nnc(NC2CCCCC2)s1` gave GPR151 ag 0, FBW7 activator 0, MITF inh 10 and TEAD-YAP inh 40*.
`c1ccc(Cc2nnc3sc(-c4ccco4)nn23)cc1` gave GPR151 ag 4, FBW7 activator 0, MITF inh 1 and TEAD-YAP inh -16.
For Cc1nc(C)c(C(=O)NC(C)c2cnn(-c3ccccc3C)c2C)s1 (configuration not stated) the results were GPR151 ag 2, FBW7 activator 0, MITF inh 1 and TEAD-YAP inh 54*.
`Cc1ccc(S(=O)(=O)Nc2ccccc2C(=O)Nc2ccc(C(=O)O)cc2)cc1` gave GPR151 ag 1, FBW7 activator 0, MITF inh -4 and TEAD-YAP inh -10.
`COc1ccc(S(=O)(=O)N2c3ccc(Cl)cc3C(C)=CC2(C)C)cc1` gave GPR151 ag 0, FBW7 activator 0, MITF inh 14 and TEAD-YAP inh 58*.
Cn1cnnc1SCC(=O)Nc1ccc(C(N)=O)cc1 was read as GPR151 ag -1, FBW7 activator 0, MITF inh 10 and TEAD-YAP inh 33*.
For O=C(O)CCN(Cc1ccc(Cl)cc1)S(=O)(=O)c1ccc(Br)cc1 the results were GPR151 ag 1, FBW7 activator 2.1*, MITF inh 14 and TEAD-YAP inh -2.
`Cc1cc(NCc2nc3ccccc3[nH]2)nc(Cl)n1` gave GPR151 ag 1, FBW7 activator 0, MITF inh -9 and TEAD-YAP inh 2.
O=[N+]([O-])c1ccc(CSC(=S)NC2CCS(=O)(=O)C2)cc1 (configuration not stated) was read as GPR151 ag -1, FBW7 activator 0, MITF inh -1 and TEAD-YAP inh 4.
Screening c1cnc(Nc2nc(NCc3nc4ccccc4[nH]3)c3ncn(-c4ccsc4)c3n2)nc1 returned GPR151 ag -1, FBW7 activator 50*, MITF inh -18 and TEAD-YAP inh 69*.
Screening CC(C)CC(=O)Nc1ccc2nn(-c3ccccc3)nc2c1 returned GPR151 ag -1, FBW7 activator 3.0*, MITF inh 10 and TEAD-YAP inh -49.
Screening CCOc1ccc(C2CC(=O)c3c([nH]c(C(=O)OC)c3C)C2)cc1OC (configuration not stated) returned GPR151 ag 0, FBW7 activator 0, MITF inh 13 and TEAD-YAP inh -12.
`C=CCn1c(SCc2ccc(C)cc2)nc2cc(C(=O)NCc3ccco3)ccc2c1=O` gave GPR151 ag -1, FBW7 activator 0, MITF inh 19 and TEAD-YAP inh -1.
COc1ccc(C2(C(=O)NC(C)c3nc(-c4cccnc4)n[nH]3)CC2)cc1 (configuration not stated) was read as GPR151 ag 0, FBW7 activator 0, MITF inh 9 and TEAD-YAP inh 51*.
Screening CCN(CC)c1ccc(NC(=O)CN2C(=O)C3C4C=CC(C4)C3C2=O)c(C)c1 (configuration not stated) returned GPR151 ag 0, FBW7 activator 0, MITF inh -4 and TEAD-YAP inh 3.
COc1ccc(OC)c(NS(=O)(=O)c2ccc3[nH]c4c(c3c2)CCCC4)c1 was read as GPR151 ag 2, FBW7 activator 0, MITF inh -2 and TEAD-YAP inh 35*.
`COC(=O)c1c(NC(=O)c2ccco2)sc(C(=O)Nc2ccc(C)cc2)c1C` gave GPR151 ag 0, FBW7 activator 0, MITF inh -4 and TEAD-YAP inh 34*.
For COc1ccc(C2=N/C(=C\c3ccccc3F)C(=O)O2)cc1OC the results were GPR151 ag 1, FBW7 activator 0, MITF inh -2 and TEAD-YAP inh -8.
Screening CCOC(=O)c1[nH]c(C)c(CN(C2CCCCC2)S(C)(=O)=O)c1C returned GPR151 ag 0, FBW7 activator 0, MITF inh 5 and TEAD-YAP inh 52*.
